# Assay outcomes deposited in PubChem BioAssay by National Center for Advancing Translational Sciences (NCATS).
# The list is not random: actives were taken first. Their share in the collection is about 14%.
# LmPK inh: LmPK (Leishmania mexicana) enzyme inhibition | Potency, µM (highest dose often 57.5 µM), inactives show at the top dose activity change, negative = inhibition, actives largely listed as inhibitors | 290,000 tested, 0.37% active | purified LmPK, Kinase-Glo ATP luminescence, 1 h | AID 1721; active means well fitted curve in the direction sought with a large enough effect; inconclusive means small, poorly fitted or top-dose-only effect, or another doubt; inactive means no such curve, though single readings can be large; an effect the other way counts as inactive or inconclusive; further: potency means the concentration at half of the fitted maximal effect; on the % scale 0 is the no-effect control and ±100 the full control effect
#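 Pyruvate kinase activity monitored as ATP production (luciferase luminescence). Conditions: 0.1 nM enzyme, 0.5 mM PEP, 0.1 mM ADP, 1 h, RT; normalized against uninhibited and no-enzyme wells.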
# CHX counter-1: counter-screen hit for Shiga toxin inhibitors, cycloheximide; cell reporter, cycloheximide protein synthesis inhibition counterscreen; 300,000 tested, 12% active; max response, %; in the data active means max response mostly above about 13%, no sharp cut-off; inactive means mostly below about 14%; further: read at 38.3 µM for the half of the compounds with a filed dose; 0% is about no effect
# Giardia FBPA inh: Giardia lamblia aldolase inhibition; A8B2U2; purified Giardia FBPA; Potency, µM (top dose mostly 59.6 µM), without a hit: at the top dose activity, negative = inhibition, actives largely listed as inhibitors; 290,000 tested, 0.71% active; AID 2451; active means well fitted curve in the direction sought with a large enough effect; inconclusive means small, poorly fitted or top-dose-only effect, or another doubt; inactive means no such curve, though single readings can be large; an effect the other way counts as inactive or inconclusive; further: potency means the concentration at half of the fitted maximal effect; on the % scale 0 is the no-effect control and ±100 the full control effect; nearly all actives have a fitted effect of over 55% in size
# Target sequence (A8B2U2 whole entry, looked up): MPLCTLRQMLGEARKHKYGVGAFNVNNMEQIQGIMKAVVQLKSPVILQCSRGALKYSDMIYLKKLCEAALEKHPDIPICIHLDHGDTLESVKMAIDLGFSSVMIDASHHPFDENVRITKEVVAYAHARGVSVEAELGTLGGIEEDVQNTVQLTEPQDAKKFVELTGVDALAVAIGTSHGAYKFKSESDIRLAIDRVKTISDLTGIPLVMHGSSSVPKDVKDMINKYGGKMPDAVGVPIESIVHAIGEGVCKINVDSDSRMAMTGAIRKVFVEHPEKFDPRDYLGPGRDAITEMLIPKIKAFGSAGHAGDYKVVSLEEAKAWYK
#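 Giardia FBPA (40 nM reagent) was preincubated 10 min at RT with compound (up to 57.5 uM final), then substrate plus GAPDH/TPI/NAD/arsenate coupling system with diaphorase/resazurin was added; resorufin fluorescence (525/598 nm) was read after 20 min.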
# Shiga toxin inh: blocks Shiga toxin action in Vero cells | inhibition, % at 38.7 µM | AID 2315 | 290,000 tested, 9.2% active | Vero cells, Shiga toxin protein synthesis inhibition reporter; in the data active means inhibition mostly above about 28%, no sharp cut-off; inactive means mostly below about 43%; further: 0% is about no effect
# NS1 function inh: blocks influenza NS1 protein function; Potency, µM (titrated, usually from 46.1 µM), inactives show at the highest dose activity, positive = more growth; 270,000 tested, 0.4% active; AID 2326; further: potency means the concentration at half of the fitted maximal effect; actives are rising curves; nearly all actives have a fitted effect of over 50% in size
#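 OD600 was taken as the measure of yeast growth restored by compound in an NS1-expressing S. cerevisiae strain. Cells had been washed out of glucose medium and diluted 1:100 into galactose -URA medium, pH 6.0.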
# CHX counter-2: protein synthesis counter-screen activity for Shiga toxin hits. shares compounds with Shiga toxin inh. Cycloheximide counterscreen, protein synthesis reporter, Shiga toxin assay. Potency, µM (top dose mostly 38.3 µM), without a hit: top-dose activity (activation), usual class: activators. 510 tested, 3% active. AID 2318; further: potency means the concentration at half of the fitted maximal effect; 0% is about no effect
# Flu NS1 inh: validation of influenza NS1 protein function inhibitors; 1,400 tested, under 10 active; influenza NS1 function cell assay, 15-point titration; activity change, negative = inhibition, % at 32.9 µM; shares compounds with NS1 function inh; further: 0% is about no effect
# The depositor's hits bear a star; u = inconclusive; x = no result shown. Unless noted, the call rests on the fitted dose curve.
SMILES,LmPK inh,CHX counter-1,Giardia FBPA inh,Shiga toxin inh,NS1 function inh,CHX counter-2,others
OC1C[N+]2(CCCCC2)C1,-2%,-2,-3%,30*,7%,-2%,
O=C(NCCN1C(=O)S/C(=C\c2ccc(Cl)cc2)C1=O)c1ccc(F)c(S(=O)(=O)N2CCOCC2)c1,-2%,-1,2%,33*,9%,u,
Nc1cn(C2OC(CO)C(O)C2O)c(=O)[nH]c1=O (centres undefined),-2%,-3,-9%,-12,27%,x,
COc1ccc(OCC(=O)N/N=C(\CCC(=O)O)c2cccs2)cc1,2%,-2,3%,-2,x,x,
Cc1cc(NC(=O)CSc2ccc(-c3ccc4c(c3)OCO4)nn2)no1,0%,11,0%,-5,x,x,
Cc1cc(=O)[nH]c(-c2ccccc2)n1,1%,7,-2%,-21,15%,x,
O=C(c1ccc([N+](=O)[O-])cc1)N1CCc2ccccc2C1,1%,1,-4%,26*,-15%,1%,
COc1ccc(CNC(=O)C(OC(=O)c2ccco2)c2ccccc2F)cc1 (centres undefined),1%,-1,-9%,40*,-6%,5%,
CCOC(=O)/C(C(=O)Nc1ccc(Br)cc1)=C1/NC(C)(C)Cc2ccccc21,2%,11,-4%,45*,-2%,u,
CCOC(=O)c1cc2sccc2n1CCCN1C(=O)c2ccccc2C1=O,0%,3,-4%,110*,-8%,0%,
COc1ccc(N(CC(=O)Nc2ccc(Cl)cc2)S(=O)(=O)c2c(C)n[nH]c2C)cc1,-2%,-2,3%,24*,5%,3%,
Cc1cccc(N2CCN(C(=O)Cc3ccc(Br)cc3)CC2)c1C,5%,19,9%,66*,-9%,u,
C/C=C/C1=Cc2ccccc2C(C(C(=O)OC)C(=O)OC)N1C(=O)OC (centres undefined),x,x,-1%,x,x,x,
CNC(=S)NNC(=O)c1ccccc1Cl,0%,1,-23%,-13,0%,x,
O=C(Nc1ccc(F)cc1Cl)C1CCN(C(=O)Nc2ccccc2)CC1,-7%,7,x,24,6%,x,
COc1cc(C(C)=O)ccc1OCCCOc1cccc2cccnc12,12%,2,-4%,48*,-44%,u,
COc1ccc(-c2nnc3sc(-c4ccccc4OC)nn23)cc1,2%,1,2%,87*,7%,-2%,
CS(=O)(=O)N(CC(=O)Nc1ccccc1Sc1ccccc1)C1CCCCC1,1%,5,10%,44*,u,-1%,Flu NS1 inh=-1
CCN(CC)/C(=N\S(=O)(=O)c1ccccc1C)c1ccccc1,-3%,-4,x,-12,0%,x,
COc1ccc(S(=O)(=O)N2CCC(C(N)=O)CC2)cc1C(=O)N1CCCCCC1,-6%,1,5%,-4,4%,x,
CC(=O)NS(=O)(=O)c1ccc(NC(=O)CC23CC4CC(CC(Br)(C4)C2)C3)cc1,1%,-5,x,-7,2%,x,
O=C(NCc1ccccc1)c1cccc(OCC(=O)N2CCN(C(=O)c3ccco3)CC2)c1,7%,10,-10%,4,u,x,Flu NS1 inh=11
CCN(CC)c1ccc(NC(=O)CSc2nnc3nc(C)cc(C)n23)cc1,0%,4,2%,44,u,x,Flu NS1 inh=-22
N#C/C(=C\c1ccc2c(c1)OCO2)C(=O)NCc1ccco1,1%,1,10%,-13,x,x,
CC(=O)NCCNc1ncnc2ccc(-c3ccccc3C)cc12,x,x,7%,x,x,x,
SMILES,LmPK inh,CHX counter-1,Giardia FBPA inh,Shiga toxin inh,NS1 function inh,CHX counter-2,others
COc1ccccc1Nc1cc(C(=O)N2CCc3ccccc3C2)c2ccccc2n1,0%,11,-6%,30*,x,1%,
O=C(c1ccc(CNS(=O)(=O)c2ccc(Br)cc2)cc1)N1CCCCCC1,-8%,-8,x,5,-6%,x,
CCOc1ccccc1NC1c2ccccc2C(=O)N1c1ccc(C)cn1 (centres undefined),-1%,7,-10%,-3,-48%,x,
CN1CCN(Cc2ccc(N)cc2)CC1,-6%,8,-2%,27*,1%,1%,
CCN1c2ccccc2S(=O)(=O)c2ccccc21,3%,-1,1%,-13,0%,x,
Cc1nc2c(C)cccn2c1/C(O)=C1\C(=O)C(=O)N(CCN(C)C)C1c1ccccc1 (centres undefined),0%,4,-12%,15,2%,x,
Cc1ccccc1S(=O)(=O)Nc1ncnc2ccccc12,-5%,-1,4%,33*,-8%,-2%,
CSc1nc2ccc(N3C(=O)C4CCCCC4C3=O)cc2s1 (centres undefined),-2%,-3,-3%,38*,-2%,u,
O=C1c2ccccc2C(=O)N1c1nc2nccc(-c3ccccc3)n2n1,3%,-4,-5%,-9,u,x,Flu NS1 inh=8
COc1ccc(NC(=O)c2c(Cl)n(C)c3ccccc23)cc1,3%,11,0%,40*,0%,13µM*,
Cc1ccccc1OCCN1C(=O)C(=O)c2cccc(C)c21,2%,-1,-5%,-9,13%,x,
COc1ccc(C(=O)NNc2ccccc2)cc1,-5%,15,2%,13,-3%,x,
O=C(NCCCN1CCOCC1)c1ccc2nc(Cc3cccc(Cl)c3)oc2c1,-8%,7,x,-30,15%,x,
N#Cc1c(NC(=O)c2ccc(-c3ccccc3[N+](=O)[O-])o2)sc2c1CCCC2,5%,1,-14%,-1,u,x,Flu NS1 inh=-17
Cc1cnc(NC(=O)c2ccc(-c3nc4ccccc4s3)o2)s1,-3%,11,4%,60*,-12%,u,
